# esBAF inh: blocks esBAF chromatin remodeling in mouse ES cells. Bmi1-luciferase knock-in reporter, 24 h; 100% = twice the neutral-well signal. reporter increase, % at 12.5 µM. 350,000 tested, 2% active. AID 602393; in the data active means activation above about 40%;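 further: a rise in the Bmi1 reporter signal indicates esBAF inhibition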
# MITF TRPM1 HTS: MITF TRPM1 promoter activation in melanoma cells. SK-MEL-5 TRPM1-promoter luciferase, 24 h; % of positive control, neutral wells = 0. activation, % at 12.5 µM. 300,000 tested, 0.75% active;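 active means mean activation of at least 80% with every replicate also reaching 80%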
# Ecoli rRNA inh: inhibits bacterial ribosomal RNA function over humanized ribosomes. E. coli WT GFP vs humanized-ribosome RFP mutants, fluorescence, 24 h; active compounds read low; DMSO median 0, no signal -100. GFP signal change (wild-type ribosome), % (test concentration not listed). 350,000 tested, 1.6% active;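 active means significant combined selectivity score with lowered wild-type GFP, culture density cut under 30%, mutant RFP and density less affected; inactive means any of these conditions unmet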
# Wnt bcat act: Wnt/beta-catenin pathway activation. 300,000 tested, 1.2% active. AID 743398. Wnt/beta-catenin reporter cell assay, activator, plate reader. activation, % at 9.35 µM; in the data active means activation above about 30%, passing the limit was not always enough
# AF4-AF9 inh: inhibitors of human MLL-AF4/AF9 interaction | P42568 | AlphaScreen, biotin-AF4 peptide binding to FLAG-AF9 | inhibition, % at 10 µM | 350,000 tested, 0.47% active;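 active means every replicate reaching a set inhibition limit, whatever the replicate mean, cut at about 25% in these data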
# Target sequence (P42568 whole entry, looked up): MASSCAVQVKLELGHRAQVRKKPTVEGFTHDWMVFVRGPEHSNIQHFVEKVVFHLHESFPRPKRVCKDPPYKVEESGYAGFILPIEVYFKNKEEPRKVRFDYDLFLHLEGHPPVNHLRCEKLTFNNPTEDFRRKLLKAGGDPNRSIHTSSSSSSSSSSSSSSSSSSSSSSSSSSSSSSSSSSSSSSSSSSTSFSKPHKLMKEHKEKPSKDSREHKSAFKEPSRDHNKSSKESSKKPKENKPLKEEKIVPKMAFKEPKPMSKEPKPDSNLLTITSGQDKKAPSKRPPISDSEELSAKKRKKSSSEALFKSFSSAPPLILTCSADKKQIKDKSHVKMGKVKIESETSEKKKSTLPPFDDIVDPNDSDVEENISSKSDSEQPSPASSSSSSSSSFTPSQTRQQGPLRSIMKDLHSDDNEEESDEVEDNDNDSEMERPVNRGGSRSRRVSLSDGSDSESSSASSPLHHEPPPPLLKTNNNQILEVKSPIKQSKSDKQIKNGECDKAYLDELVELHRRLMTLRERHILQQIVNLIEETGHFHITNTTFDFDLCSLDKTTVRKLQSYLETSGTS
# esBAF Ring1 qPCR: confirmation of esBAF inhibitors: Ring1 de-repression in mouse ESCs | shares compounds with esBAF inh | mouse ESC E14, Ring1 mRNA RT-qPCR fold change | fold change at 33 µM | 550 tested, under 10 active | AID 743176;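 active means Ring1 gene expression raised more than 2-fold over untreated cells in both replicates at either tested dose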;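 further: Ring1 transcript normalised to actin housekeeping signal by TaqMan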
# esBAF Fgf4 qPCR: confirmation of esBAF inhibitors: Fgf4 repression in mouse ESCs | Fgf4 expression fold change at 33 µM | 550 tested, 4% active | mouse ESC E14, Fgf4 mRNA qPCR fold change; active compounds read low | AID 743177 | shares compounds with esBAF inh;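 active means Fgf4 expression under 0.8 fold of control in both repeat measurements at one or both tested doses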;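 further: Fgf4 transcript normalised to actin in duplex TaqMan qPCR; cells exposed to compound for 24 h before lysis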
# esBAF Bmi1 qPCR: confirmation of esBAF inhibitors: Bmi1 de-repression in mouse ESCs | shares compounds with esBAF inh | mouse ESE14 ES cells, Bmi1 mRNA qPCR fold; active compounds read high | fold change at 33 µM | 550 tested, under 10 active | AID 743180;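 active means Bmi1 expression fold change above 6 at either tested concentration, seen in replicate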;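 further: higher fold means more Bmi1 de-repression and stronger esBAF inhibition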
# A549 cytotox: cytotoxicity in A549 cells; shares compounds with esBAF inh; plate reader; cell viability change % (negative = cytotoxic), % at 25 µM, hits read low; 550 tested, under 10 active; AID 743188; call rule not given here
# HepG2 tox SP: cytotoxicity in HepG2 cells. shares compounds with esBAF inh. 550 tested, 4% active. AID 743189. activity change, negative = inhibition, % at 25 µM. plate reader; active compounds read low; in the data active means activity change below about -50%
# HEK293 tox SP: HEK293 cell cytotoxicity at single point. activity change, negative = inhibition, % at 25 µM, hits read low. plate reader. AID 743190. 550 tested, 3% active. shares compounds with esBAF inh; in the data active means activity change below about -38%, passing the limit was not always enough
# A number is an active result; - = inactive; ? = inconclusive; . = no result shown. Most compounds without a hit are left out; they make up all but 3.7% or so of the library.
SMILES,esBAF inh,MITF TRPM1 HTS,Ecoli rRNA inh,Wnt bcat act,AF4-AF9 inh,others
CCCCC/C(=N/O)c1c(C)[nH]c2ccccc12,.,-,-20.9,-,-,
C[C@]12CCC(=O)C=C1CC[C@@H]1C2CC[C@]2(C)C(=O)CCC12 (stereo partly drawn),-,-,-38,-,-,
CCOc1ccc(NC(=O)C2C3c4ccccc4C(c4ccccc43)C2C(=O)O)cc1 (stereo not drawn),.,-,-33.9,-,-,
COC(=O)C1=C(c2ccc(Cl)c(C(F)(F)F)c2)C[C@@H]2CC[C@H]1N2C(=O)NCc1ccc2c(c1)OCO2,-,-,-,57.4,-,
COc1ccccc1OCCCn1cc(C=O)c2ccccc21,?,-,-,-,-,
Cc1ccc2[nH]c3c(c2c1)CN(C(=O)CN1C[C@H]2C[C@@H](C1)c1cccc(=O)n1C2)CC3,-,-,-,-,-,
Cn1cc(C(O)CN2CCCCC2)c2ccccc21 (stereo not drawn),-,-,-,-,-,
Cc1nn(Cc2ccccc2)c(C)c1C(=O)OCC(=O)Nc1cccc(S(N)(=O)=O)c1,.,-,-22,-,-,
C[C@]12CC[C@H](O)C[C@H]1CC[C@@H]1[C@@H]2CC[C@]2(C)C(=O)CC[C@@H]12,-,-,-,-,-,
COc1ccc(-n2nnnc2C(c2ccccc2OC(F)(F)F)N2CCC3(CC2)C(=O)NCN3c2ccccc2)cc1 (stereo not drawn),-,.,-,-,-,
C[C@]12CCC3[C@@H](CC[C@H]4C[C@@H](O)CC[C@]34C)C1CCC2=O (stereo partly drawn),-,-,-,-,-,
C#C[C@@]1(O)CCC2C3CCC4=C/C(=N/OCC(=O)NC(CCC(N)=O)C(=O)O)CC[C@]4(C)C3CC[C@@]21C (stereo partly drawn),-,-,-,-,-,
CCCCOC(=O)c1ccccc1N,-,-,-,-,.,
CCCC(=O)NC(Oc1ccccc1Cl)C(Cl)(Cl)Cl (stereo not drawn),.,-,-19.6,-,-,
COc1ccc(-c2cc(=NCCC(=O)O)c3cc(C)ccc3o2)cc1,69,112,-,-,-,
CC(=O)OC1C(O)C(C)OC(OC2C(OC(=O)C3CCC4C(C3)OC3(CC(OC(=O)/C=C/c5ccccc5)C(C)CO3)C43CO3)OC(C)C(O)C2OC(C)=O)C1O (stereo not drawn),.,.,.,-,-,
COc1cccc(OC)c1C1=NCC(=O)Nc2c1oc1ccc(Br)cc21,-,-,-28,-,-,
C#CCOC(=O)C1=CCCN(C)C1,-,-,-,-,-,
CC(=O)c1cn(Cc2ccccc2F)c2ccccc12,-,-,-,-,-,
CCN1CCN(c2ccc(N)c(C)c2)CC1,-,-,-,-,37,
O=C(C1c2ccccc2C(=O)N2CCc3ccccc3C12)N1CCC2(CC1)OCCO2 (stereo not drawn),-,-,.,.,.,
N#Cc1cc2c(nc1SCC(=O)Nc1cc(Cl)ccc1Cl)C1CCN2CC1,58,-,.,-,.,
CCCCn1c(=O)c(C=Nc2cccnc2Cl)c(O)n(CCCCl)c1=O,.,-,-,51,-,
CC(NC1=NCCS1)c1ccccc1 (stereo not drawn),.,-,-,48.5,-,
Cc1ccccc1NC(=NCCCN1CC1)Nc1ccccc1C,.,-,.,-,78,
SMILES,esBAF inh,MITF TRPM1 HTS,Ecoli rRNA inh,Wnt bcat act,AF4-AF9 inh,others
C[C@]12CCC(=O)C=C1CC[C@@H]1[C@@H]2CC[C@]2(C)C(=O)CC[C@@H]12,-,-,-,-,-,
COC(=O)C1=C(c2ccc(OC)c(OC)c2)C[C@@H]2CC[C@H]1N2C(=O)N1CCOCC1,-,-,-,-,-,
CCC(=NCCc1ccccc1)c1c(O)[nH]c(=O)[nH]c1=O,.,.,-,-,.,
C[C@]12CCC3C(CC[C@H]4[C@@H](O)[C@H](O)CC[C@]34C)C1CCC2=O (stereo partly drawn),.,-,-22,-,-,
O=Cc1cn(Cc2c(F)cccc2Cl)c2ccccc12,-,-,-27,-,-,
CCCCCn1c(=O)c(C(=O)Nc2ccccc2Cl)c(O)c2ccccc21,99.5,.,-,-,-,esBAF Ring1 qPCR=-;esBAF Fgf4 qPCR=-;esBAF Bmi1 qPCR=-;A549 cytotox=-;HepG2 tox SP=-;HEK293 tox SP=-
O=Cc1cn(Cc2ccccc2F)c2ccccc12,.,-,-25,-,-,
O=[As](O)(O)c1ccc(N=Nc2ccc(O)cc2)cc1,-,-,-,-,-,
CN(C)C(=O)Oc1c(Cl)cc(Cl)c2ccccc12,-,-,.,.,.,
Cn1c(=O)[nH]c2nncnc2c1=O,.,-,-,-,-,
CCOc1cc2c(cc1OCC)-n1cccc1C(c1cccc(F)c1)NC2 (stereo not drawn),-,-,-,-,26.1,
Brc1ccc2[nH]cc(/C=N/N3CCCCC3)c2c1,.,-,-,-,25.8,
Clc1cc(Cl)cc(CN2Cc3cc(Br)ccc3-n3nncc3C2)c1,.,.,-,-,.,
CC1CN=C(NC(C)c2ccccc2)S1 (stereo not drawn),-,-,-,-,-,
CCCCCCC(=O)N/N=C/c1c(O)n(C2CC2)c(=S)[nH]c1=O,.,-,-,-,-,
O=C(Cc1ccncc1)N1CCCCN2[C@H](C1)[C@H](c1ccc(C#Cc3ccccc3F)cc1)[C@@H]2CO,-,.,-,.,-,
CCCCCCC(=O)c1c(O)n(-c2ccc(OC)cc2)c(=O)[nH]c1=O (tested in a mixture with another compound),-,-,-20.1,-,-,
CCOc1cc2c(cc1OCC)-n1cccc1C(c1ccc(C)cc1C)NC2 (stereo not drawn),-,-,-,-,26.4,
Cc1[nH]nc2ccc(-c3cncc(OC[C@@H](N)Cc4c[nH]c5ccccc45)c3)cc12,-,-,.,.,.,
O=C(c1ccc(Cl)cc1)C1CCCN(Cc2cccc3cccnc23)C1 (stereo not drawn),-,-,-23.4,-,-,
CC=Cc1ccc2n(c1=O)C[C@@H]1[C@@H](CO)[C@H](C(=O)OC)[C@H]2N1S(=O)(=O)c1ccccc1C (mixture of isomers),-,.,-,.,-,
CN1C(=O)C(=Cc2ccc(N3CCCCCC3)cc2)C(=O)N(C)C1=O,.,.,-,-,-,

# Screens (PubChem)
